Test results as given in PubChem BioAssay (EPA / NIEHS).
“And” between values parts separate entries of the source, which are not always exact repeats. Equal values may be shown once. The source made the active and inactive calls. The calls were made as follows: active = hit-call score of the fitted dose curve at least 0.9, where 1 is the maximum; inactive = score below 0.9.

Assay: CCTE_Mundy_HCI_hNP1_Casp3_7: CCTE's Caspase-Glo 3/7 Assay in human neuroprogenitor cells for Apoptosis, Mundy Lab (AID 2284240)
Procedure: CCTE_Mundy_HCI_hNP1_Casp3_7 is a multiplexed, cell-based-readout assay that uses neural stem cells derived from a neuroepithelial cell lineage of WA09 embryonic cells with measurements taken at […] after chemical dosing in a microplate: 96-well plate.CCTE_Mundy_HCI_hNP1_Casp3_7 is one component of the CCTE_Mundy_HCI_hNP1_Casp3_7 assay. It measures apoptosis related to caspase activation using Luminescent Reporter.Data from the assay component CCTE_Mundy_HCI_hNP1_Casp3_7 was analyzed at the endpoint CCTE_Mundy_HCI_hNP1_Casp3_7_gain in the positive analysis fitting direction relative to DMSO as the negative control and baseline of activity. Using a type of viability reporter, gain -of-signal activity can be used to understand viability effects.
Human neural progenitor cells (hNP1) were obtained as cryopreserved cells from ArunA Biomedical, Athens Georgia. Cells are plated on pre-coated poly-L-ornithine/laminin clear bottom and opaque 96 well plates (day 0). Plates are placed in a 37 °C, 5% CO2 incubator for 40 to 44 hours at which time plates are removed from the incubator and 10 uL of a freshly made chemical solution is added to each well. Apoptosis was measured based on detection of activated caspase-3/7 using the Caspase-Glo 3/7 assay kit (Promega). Twenty-four hours after chemical treatment, 50ul of Caspase-Glo 3/7 assay buffer was added to each well and the plate incubated for 30min at room temperature. Luminescence was then recorded in each well using a FLUOstar Optima plate reader.

Row | Compound | AC50 | outcome
1 | OC(O)(C(F)C(O)(O)C(F)(F)F)C(F)(F)F | 13.4 µM (active) | –
2 | Nc1ccn([C@@H]2O[C@H](CO)[C@@H](O)[C@@H]2O)c(=O)n1 | 29 nM (active) and 290 nM (active) | –
3 | OC(Cn1cncn1)(Cn1cncn1)c1ccc(F)cc1F | – | inactive
4 | NC(=O)N1c2ccccc2C=Cc2ccccc21 | – | inactive
5 | NNC(=O)c1ccncc1 | – | inactive
6 | Cn1cc[nH]c1=S | – | inactive
7 | FC(F)=C(F)C(F)(F)C(F)(F)C(F)(F)C(F)(F)C(F)(F)C(F)(F)F | – | inactive
8 | C[C@]12C=CC(=O)C=C1CC[C@H]1[C@@H]3C[C@@H](O)[C@](O)(C(=O)CO)[C@@]3(C)C[C@H](O)[C@@]12F | 23 µM (active) | –
9 | FC(F)(F)C(F)(F)C(F)(F)C(F)(F)C(F)(F)C(F)(F)I | – | inactive
10 | COc1cc2c(c(OC)c1OC)-c1ccc(OC)c(=O)cc1[C@@H](NC(C)=O)CC2 | 0.0228 µM (active) | –
11 | CCCC(CCC)C(=O)O | 1500 µM (active) | –
12 | c1ccc2cc3ccccc3cc2c1 | – | inactive
13 | O=C(Cl)C(F)(F)C(F)(F)C(F)(F)C(=O)Cl | – | inactive
